Reference: PubChem BioAssay (EPA / NIEHS)
Activity calls are given as the source filed them. How the source made its calls: active means hit-call score of the fitted dose curve at least 0.9, where 1 is the maximum; inactive means score below 0.9.

test: APR_HepG2_CellCycleArrest_1hr: Apredica 1-hour HepG2 Assay for Cell Cycle Arrest (AID 2282666); conditions: high-content imaging, actives raise or lower the signal
Method: APR_HepG2_1hr is a cell-based, multiplexed-readout assay that uses HepG2, a human liver cell line, with measurements taken at 1 hour after chemical dosing in a 384-well plate.APR_HepG2_CellCycleArrest_1hr is one of 10 assay component(s) measured or calculated from the APR_HepG2_1hr assay. It is designed to make measurements of cell phenotype, a form of morphology reporter, as detected with fluorescence intensity signals by HCS Fluorescent Imaging technology.Data from the assay component APR_HepG2_CellCycleArrest_1hr was analyzed into 1 assay endpoint. This assay endpoint, APR_HepG2_CellCycleArrest_1hr, was analyzed with bidirectional fitting relative to DMSO as the negative control and baseline of activity. Using a type of morphology reporter, measures of all nuclear dna for gain or loss-of-signal activity can be used to understand the signaling at the pathway-level as they relate to the gene . Furthermore, this assay endpoint can be referred to as a primary readout, because this assay has produced multiple assay endpoints where this one serves a signaling function. To generalize the intended target to other relatable targets, this assay endpoint is annotated to the cell cycle intended target family, where the subfamily is arrest.
Cells were treated with dimethyl sulfoxide (DMSO) as a solvent control at a final concentration of 0.5% v/v or with compounds in DMSO with a resulting final DMSO concentration of 0.5% v/v. Compound treatment was done at concentrations of 0.39, 0.78, 1.56, 3.12, 6.24, 12.5, 25, 50, 100, and 200 uM in duplicate on each plate. Cells were treated with compounds for 1, 24, or 72 hr. Carbonyl […] m-chloro-phenylhydrazone (CCCP) and taxol were used as positive controls for mitochondrial function and cytoskeletal stability, respectively; DMSO served as the negative control for this experiment. Cells were fixed by the direct addition of 50 uL formaldehyde in Hank's Balanced Salt Solution (HBSS) to a final concentration of 3.7%. After incubation in the fixation medium for 30 min at room temperature (293-298 K), cells were rinsed twice with HBSS and treated with cell permeabilization buffer (16 uL of 0.5% Triton X-100) for 10 min at room temperature (293-298 K) before labeling. For mitochondrial membrane potential and mitochondrial measurements, pre-fixed cells were incubated with 50 uL of MitoTracker Red CMXRos (Invitrogen) at a concentration of 250 nM for 30 min before fixation. In the remaining cases, post-fixed cells were labeled by incubation with a multiplexed mixture of primary antibodies in HBSS for 60 min at room temperature (293-298 K) to detect immunoreactivity of c-Jun (1:500), phospho-histone H3 (1:100), phospho-histone H2A.x (1:200), p53 (1:400), alpha-tubulin (1:200) and Hoechst 33342 (2 ug/mL). Cells were labeled for multiplexed imaging on two separate plates: a) Hoechst 33342, MitoTracker Red, phospho-histone H3, and alpha-tubulin, and b) Hoechst 33342, phospho-histone H2A.x, and c-Jun. A final rinse with HBSS (50 uL) was performed before analysis. The primary and secondary antibodies for the proteins were phospho-histone H3 (rabbit anti-phospho-histone H3 and FITC-donkey anti-rabbit IgG), phospho-histone H2A.x (mouse anti-phospho-histone H2A.x and FITC-donkey anti-mouse IgG), c-Jun (rabbit anti-phospho-c-Jun and Cy3-donkey anti-rabbit IgG), p53 (sheep anti-p53 and Cy5-donkey anti-sheep IgG), alpha-tubulin (mouse anti-alpha-tubulin and Cy5-donkey anti-mouse IgG). These antibodies are available as the CellCiphr HepG2 assay kit (Millipore).Digital images of each well were captured using a Cellomics ArrayScan VTI (Thermo Scientific Cellomics) (0.8 NA objective, 0.63x optical coupler, and XF-93 filter set) at 20x magnification. The images were acquired using the autofocus feature of the ArrayScan instrument, which entails the following steps. First, the camera focuses on channel 1 (Hoechst 33342), where nuclei are identified. Second, a Z offset of 1 um is used for capturing mitochondria (MitoTracker Red). […]

| SMILES | outcome |
| --- | --- |
| COP(=O)(OC)SCn1c(=O)oc2cc(Cl)cnc21 | inactive |
| CCOP(=S)(OCC)Oc1cc(C)nc(C(C)C)n1 | inactive |
| C[Si](Cn1cncn1)(c1ccc(F)cc1)c1ccc(F)cc1 | inactive |
| CCOC(=O)CC(SP(=O)(OC)OC)C(=O)OCC (stereo not given) | inactive |
| CCC(=O)Nc1ccc(Cl)c(Cl)c1 | inactive |
| CNC(=O)ON=C(C)SC | inactive |
| C#CCC1=C(C)C(OC(=O)C2C(C=C(C)C)C2(C)C)CC1=O (stereo not given) | inactive |
| CCCSP(=O)(OCC)SCCC | inactive |
| Cc1ccn2nc(S(=O)(=O)Nc3c(F)cccc3F)nc2n1 | inactive |
| CC(Oc1cccc(Cl)c1)C(=O)O (stereo not given) | inactive |
| CC(C)[C@H](C(=O)O[C@H](C#N)c1cccc(Oc2ccccc2)c1)c1ccc(Cl)cc1 | inactive |
| CCOP(=O)(OCC)Oc1cc(C)nc(C(C)C)n1 | inactive |
| CCCOc1nn(C(=O)NS(=O)(=O)c2ccccc2C(=O)OC)c(=O)n1C | inactive |
| CC1=NNC(=O)N(/N=C/c2cccnc2)C1 | inactive |
| CCOP(=S)(OCC)SCCSCC | inactive |
| CCOP(=S)(Oc1cnc(C(C)(C)C)nc1)OC(C)C (stereo not given) | inactive |
| CCOP(=O)(SC(C)CC)N1CCSC1=O (stereo not given) | inactive |
| CCNc1nc(Cl)nc(NC(C)(C)C#N)n1 | inactive |
| CCCOCC(=Nc1ccc(Cl)cc1C(F)(F)F)n1ccnc1 | inactive |
| CCOC(=O)COc1cc(-c2nn(C)c(OC(F)F)c2Cl)c(F)cc1Cl | inactive |

| SMILES | outcome |
| --- | --- |
| CCCCSP(=O)(SCCCC)SCCCC | inactive |
| CNC(=O)ON=C(SC)C(=O)N(C)C | inactive |
| N#CSCSC#N | inactive |
| C[N+]1(C)CCCCC1 | inactive |
| Cc1nn(-c2cc(NS(C)(=O)=O)c(Cl)cc2Cl)c(=O)n1C(F)F | inactive |
| CSc1nnc(C(C)(C)C)c(=O)n1N | inactive |
| CCOP(=S)(OCC)Oc1ccc2c(C)c(Cl)c(=O)oc2c1 | inactive |
| CCc1cccc(CC)c1N(COC)C(=O)CCl | inactive |
| CCc1cccc(C)c1N(C(=O)CCl)C(C)COC (stereo not given) | inactive |
| O=[N+]([O-])c1cc(C(F)(F)F)c(Cl)c([N+](=O)[O-])c1Nc1ncc(C(F)(F)F)cc1Cl | inactive |
| COP(=O)(NC(C)=O)SC (stereo not given) | inactive |
| CSC1=N[C@@](C)(c2ccccc2)C(=O)N1Nc1ccccc1 | inactive |
| CC1(C(=O)Nc2ccc(O)c(Cl)c2Cl)CCCCC1 | inactive |
| CN(C)[C@@H]1C(=O)C(C(N)=O)=C(O)[C@@]2(O)C(=O)C3=C(O)c4c(O)cccc4[C@@](C)(O)[C@H]3[C@H](O)[C@@H]12 | inactive |
| CSc1nc(NC(C)C)nc(NC(C)C)n1 | inactive |
| CCC(=NOC/C=C/Cl)C1=C(O)CC(C2CCOCC2)CC1=O (stereo not given) | inactive |
| COP(=O)(OC)OC(Br)C(Cl)(Cl)Br (stereo not given) | inactive |
| O=C(O)c1cc(Oc2ccc(C(F)(F)F)cc2Cl)ccc1[N+](=O)[O-] | inactive |
| CCCCN(CC)c1c([N+](=O)[O-])cc(C(F)(F)F)cc1[N+](=O)[O-] | inactive |
| Cc1cc(C2CC2)nc(Nc2ccccc2)n1 | inactive |
